Only a selection was taken, and hits are over-represented in it overall.
Pf Dd2 growth: inhibitors of Plasmodium falciparum Dd2 growth | hit rate 4.3% among 120,000 | Potency, µM (titrated, usually from 28.9 µM), for the others: top-dose activity, negative = inhibition, actives largely listed as inhibitors | AID 1347417 | P. falciparum Dd2 growth, SYBR Green, 72 h; active = well fitted inhibition curve with a large enough effect;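 also: plate controls were DMSO vehicle for no effect and reference drug for full effect; nearly all actives have a fitted effect of over 65% in size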
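Infected erythrocytes (Dd2, 0.3% parasitemia, 2.5% hematocrit final) are added to compound in RPMI-1640/Albumax II medium, grown 72 h at 37C in low oxygen, then lysed with saponin/Triton-X containing SYBR Green and read by fluorescence.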
Starred values were filed as active, the others as inactive; i = inactive; [ ] = dose if it differs, or a comment. Potency is read from the fitted curve at half-maximal effect.

SMILES	Pf Dd2 growth
CC(C)(C)OC(=O)N1CCC(c2c(C(=O)Nc3ccc4c(c3)OCCO4)cnn2-c2ccccc2)CC1	7.9µM*
O=C(Nc1ccc(F)c(F)c1)c1cc(S(=O)(=O)N2CCc3ccccc32)ccc1F	10%
CN1CCCCCCN(C(=O)Cc2cccnc2)[C@@H]2CCC[C@@H]2C1=O	11%
O=C1CC(c2ccccc2)N(C(=O)C2CC2)CCCN(C(=O)c2cccs2)CCN1 (configuration not stated)	-18%
COc1ccc(C2Cn3nnc(C(=O)N4CCC(C(=O)NCC5CC5)CC4)c3CO2)cc1 (configuration not stated)	i
CCNC(=O)N[C@H]1[C@H](O)[C@H](O)C[C@@H]1c1ccncc1	-16%[44.1 µM]
CC(NC(=O)Cn1c(=O)oc2cc(S(=O)(=O)N3CCCCCC3)ccc21)c1ccccc1 (configuration not stated)	17%
CCN(CC)Cc1nc(C2(O)CCN(C)CC2)cs1	3%[44.1 µM]
Cc1ccccc1CC(=O)N1CC(C(=O)NC2CCCCC2)C2(CCOCC2)C1 (configuration not stated)	-18%
CC(=O)N1c2ccc(S(=O)(=O)NCc3ccccc3Cl)cc2CC1C (configuration not stated)	66%
O=C(COc1ccccc1)N[C@@H]1C[C@H](Cn2cc(-c3cccnc3)nn2)[C@@H](O)[C@H]1O	-2%
CCc1nncn1C1CCN(C(=O)c2cccc(Cl)c2)CC1	-12%
O=[S+]([O-])(c1cccs1)N1CCc2nc(C3CC3)nc(-c3ccc(Cl)cc3)c2CC1	4µM*
CNC(=O)CCn1ncc2cc(OC3CCc4cccc(-c5ccc(F)cc5)c43)ccc21 (configuration not stated)	14µM*
O=C1COc2ccc(Nc3cccc(F)c3)nc2CN1CCOc1ccccc1	-2%[44.1 µM]
CC(C)c1ccc(NC(=O)c2ccc3c(c2)CCCN3S(C)(=O)=O)cc1	-3%
COc1ccc(-c2cc(C[C@H]3CNCC[C@H]3CC(=O)NCc3ccc(OC)c(OC)c3)no2)cc1	i
c1ccc(-c2cnc3n[nH]c(-c4ccc5c(c4)OCO5)c3n2)cc1	35%[44.1 µM]
O=C(Cc1c(F)cccc1Cl)Nc1ccc2ncnc(N3CCCC3)c2c1	-20%
O=C(Nc1ccc(Oc2ccccc2)cc1)N[C@H]1CO[C@H]2[C@@H]1OC[C@@H]2n1cc(-c2ccccc2)nn1	-8%
CNC(=O)C(C)(C)N1CCC[C@H]1C(=O)N[C@@H](CO)CC(C)C	-10%[44.1 µM]
Cc1ccc(C2(O)CCN(C(=O)c3ccc4ncccc4c3)CC2)nc1	4µM*
O=C1COc2ccc(-c3cn[nH]c3)nc2CN1Cc1ccc(C(F)(F)F)cc1	i
Cc1nc([C@@H]2CN(S(=O)(=O)C(C)C)C[C@H]2C(N)=O)n[nH]1	15%
Cc1noc(-c2cn(C3CCN(C(=O)c4cccc(N(C)C)c4)CC3)nn2)n1	-15%
SMILES	Pf Dd2 growth
Cc1nn(-c2ccccc2)c(Oc2ccccc2F)c1CCC(=O)NCc1ccco1	7.9µM*
COc1ccc(CN2C[C@@H]3C(=O)N(Cc4ccc5c(c4)OCO5)C(=O)[C@@H]3C2)c(OC)c1	i
O=C1Nc2ccccc2OCC12CCN(Cc1ccncc1)CC2	-27%[44.1 µM]
CCOC(=O)c1sc(NC(=O)c2nc(SC)ncc2Cl)c(C(=O)OCC)c1C	140%
COCCNC(=O)[C@@H]1C[C@H](Oc2cccnc2)CN1C(=O)Cc1c[nH]c2ccccc12	32%
CC(=O)Nc1ccc(S(=O)(=O)N2C[C@@H]3C[C@H](C2)c2ccc(-c4ccccc4C)c(=O)n2C3)cc1	i
COc1ccc(C(=O)N2CCC3(CC2)CC(Cc2nc(-c4ccccc4)no2)CCO3)cc1 (configuration not stated)	i
O=C(NCc1ccccc1)c1ccc2c(c1)n(Cc1ccc(F)cc1)c(=O)c1ccnn12	i
Cc1ccc(C(=O)N2C[C@H](c3nc(-c4ccncc4)no3)[C@@H](C)C2)c(C)c1	i
Cc1nc(N2CCN(C)CC2)ncc1C(=O)N1C[C@@H](C)[C@](O)(C2CC2)C1	-5%
CC(C)NC(=O)C1CN(c2ccccc2)C(=O)N1 (configuration not stated)	13%[44.1 µM]
COc1cc(C(=O)Nc2ccc(Cl)c(-c3nc4ncccc4o3)c2)cc(OC)c1OC	-5%
COc1ccc(C(=O)N2CCC(CC(=O)NCc3ccccc3)C2)cc1 (configuration not stated)	55%
Cc1[nH]cnc1CN1C[C@@H]2CN(C(=O)CCC3CC3)C[C@]2(C(=O)O)C1	-9%
CNc1nc(C(=O)N2CCC3(CCCN(CCOC)C3=O)C2)cs1 (configuration not stated)	1%
CN(C)c1ccc(CN2CC[C@H](c3nc4ccc(C(F)(F)F)cc4[nH]3)C2)cc1	5.6µM*
c1coc(-c2nc(CNC3CCC4(CCNCC4)CC3)no2)c1	11µM*
c1ccc(Cn2nc(C3CCOC3)nc2-c2ccoc2)cc1 (configuration not stated)	-2%
CN1[C@@H](CCC(=O)Nc2ccccc2)CNC(=O)[C@@H]2[C@H]1CCN2Cc1ccc(C(F)(F)F)cc1	i
CCCCOCc1cc(CN2CCN(c3cccc(Cl)c3)CC2)c(O)c2ncccc12	1µM*
Cc1cnc(CCNC(=O)c2n[nH]c(=O)c3ccccc23)n1C1CCC1	-9%
O=C1Nc2ccc(-c3ccc4c(c3)OCO4)cc2C(=O)N2CCN(C(=O)COc3ccccc3)C[C@H]12	i
Cc1nn(C)c2nc(NCCCN3CCNC(=O)C3)sc12	7%
CCOC(=O)c1cccc(NC(=O)N2CCC(CN3CCc4ccccc4C3)CC2)c1	-14%
NC(=O)COc1ccc(C(=O)N[C@@H]2CN(Cc3ccccn3)CCC[C@H]2O)cc1	-27%[44.1 µM]
SMILES	Pf Dd2 growth
CN1CCN(Cc2c(O)ccc3cc(-c4ccc(Cl)cc4)c(=O)oc23)CC1	5µM*
Cc1ccc(OCC(=O)N2CCC(c3noc(-c4cnccn4)n3)C2)cc1 (configuration not stated)	i[5.79 µM]
C=CCCC(CN1CCSCC1)Oc1ncc(CC)cn1 (configuration not stated)	-14%
CC(C)NC(=O)N1CCOc2ccc(CCC(=O)O)cc2C1	7%
CC1=C[C@@H](CNC(=O)C2CC2)[C@H](C(C)C)C[C@H]1Cc1nc2ccccc2n1C	i
COc1ccc(-c2cc(N3CCC(NC(=O)COc4ccc(F)cc4)CC3)n[nH]2)cc1	-10%
COc1cc(CNc2ccc3[nH]c(=O)[nH]c3c2)cc(Cl)c1OCc1ccccc1F	-17%
CC1(C)C(=O)N(CC(=O)Nc2ccc(Cl)cc2)c2ccccc21	13%
CCOc1ccccc1NC(=O)CSc1nc2cc(OC)c(OC)cc2c2nc(CCn3c(C)nc4ccccc43)nn12	3.2µM*
CCOC(=O)C1=C(C)N(Cc2ccc(C(=O)N3CCCCC3)cc2)C(=O)CC1c1cccc(C)c1 (configuration not stated)	5µM*
CCCN(CCC)CCCNC(=O)c1cc2c(-c3ccc(Cl)cc3)nn(C)c2s1	8.9µM*
CNC(=O)N1CCC(c2nc(CCOc3ccc(F)cc3)no2)C1 (configuration not stated)	-18%
CSc1ccc(CCNc2ncnc3onc(C)c23)cc1	8.9µM*

Screening results: PubChem BioAssay, National Center for Advancing Translational Sciences (NCATS)
